# Several values for one entry are separate records, joined by “and”; a condition that tells them apart may be missing. Equal values may be shown once. Activity calls are given as the source filed them. The calls were made as follows: active = hit-call score of the fitted dose curve at least 0.9, where 1 is the maximum; inactive = score below 0.9.
# Assay: CCTE_Shafer_MEA_dev_interburst_interval_mean: CCTE's Neural Network Formation Assay for Mean Interburst Interval, Shafer Lab (AID 2284046)
# Experimental: CCTE_Shafer_MEA_dev assay is conducted using Axion Biosystems 48 well microelectrode array (MEA) plates and Maestro recording system. Each well of the MEA plate contains a grid of 16 microelectrodes embedded in the culture surface. Electrically active cells, such as neurons, can be cultured over the electrodes, and electrical activity in these cells can be recorded extracellularly. The spontaneous firing of neurons is captured from each electrode on a microsecond timescale providing both temporally and spatially precise data. […] The CCTE_Shafer_MEA_dev assay uses primary cultures of rat cortical neurons. Recordings are made on days post-plating 5, 7, 9 and 12. As these cultures mature over time, neural networks develop functional activity and form cohesive networks in which electrical activity can be highly coordinated. CCTE_Shafer_MEA_dev_interburst_interval_mean is 1 of 19 assay components of the CCTE_Shafer_MEA_dev assay. It measures the average time interval between consecutive single-electrode bursts (temporally-clustered groups of action potential firing) during a recording in a microelectrode array (MEA) using Axion Biosystems Maestro 768 channel amplifier with the AxIS adaptive spike detector. The mean inter-burst interval is averaged across the actively bursting electrodes to report a well-mean value. To collapse across multiple recordings made on days post-plating 5, 7, 9 and 12, the trapezoidal area-under-the-curve of the component is calculated.Data from the assay component CCTE_Shafer_MEA_dev_interburst_interval_mean was analyzed into 1 assay endpoint. This assay endpoint, CCTE_Shafer_MEA_dev_interburst_interval_mean, was analyzed in the negative analysis fitting direction relative to DMSO as the negative control and baseline of activity. Using a type of functional reporter, gain or loss-of-signal activity can be used to understand electrical activity.
# On the day prior to culture, each well was coated thoroughly with 150 uL of 0.05% polyethyleneimine (PEI, Sigma Cat P3143) in 50 mM HEPES (Sigma Cat H7523) at a pH of 8. The plate was incubated at 37C for one hour. PEI was rinsed out with 500 uL of sterile water three times. Plates were stored at 4C until the day of culture. This culture was plated at a seeding density of 1.5 x 10^5 cells/well on a 48-well MEA plate, prepared as described above. Cells were administered via a 25 uL media/laminin ([…]; Sigma Cat L2020-1MG) drop directly onto the microelectrode array, as adding the cells with the laminin results in better attachment than pre-coating with laminin. After 2 hours, an additional 475 uL of cortical media was added and the cells returned to the incubator. Exposure starts at day 0 of plating and is continued over twelve days of network development until the experiment is terminated. Cells are fed with fresh medium on DIV 5 and 9, following the recordings on those days. The entire volume of media in the well is exchanged and any vehicle or compound treatment is renewed. Complete details are found in OP-NHEERL/ISTD/SBB/TJS/2015-03-r0 (available on request, email shafer.tim@epa.gov). Measurement of the electrical activity is non-invasive, and recordings can be made from the same plate over multiple different days of the culture. In cortical neurons, this allows for the measurement of extracellular action potentials over the period during which networks form in the MEA plate.
Structure (SMILES),outcome,AC50
c1ccc2cc3ccccc3cc2c1,inactive,–
CCCC(CCC)C(=O)O,inactive,–
NCC(F)(F)C(F)(F)C(F)(F)C(F)(F)F,inactive,–
COc1cc2c(c(OC)c1OC)-c1ccc(OC)c(=O)cc1[C@@H](NC(C)=O)CC2,–,15.9 nM (active)
CC[C@H](C)C(=O)O[C@H]1C[C@H](O)C=C2C=C[C@H](C)[C@H](CC[C@@H](O)C[C@@H](O)CC(=O)O)[C@H]21,inactive,–
Nc1ccn([C@@H]2O[C@H](CO)[C@@H](O)[C@@H]2O)c(=O)n1,–,158 nM (active) and 437 nM (active)
CCOc1ccc2[nH]cc(C(=O)NCc3ccccc3)c(=O)c2n1,inactive,–
c1ccc2c(c1)-c1cccc3c1c-2cc1ccccc13,inactive,–
OC(Cn1cncn1)(Cn1cncn1)c1ccc(F)cc1F,inactive,–
NC(=O)N1c2ccccc2C=Cc2ccccc21,inactive,–
Cn1cc[nH]c1=S,inactive,–
NNC(=O)c1ccncc1,inactive,–
OC(O)(C(F)C(O)(O)C(F)(F)F)C(F)(F)F,inactive,–
C[C@]12C=CC(=O)C=C1CC[C@H]1[C@@H]3C[C@@H](O)[C@](O)(C(=O)CO)[C@@]3(C)C[C@H](O)[C@@]12F,inactive,–
O=C(Cl)C(F)(F)C(F)(F)C(F)(F)C(=O)Cl,inactive,–
FC(F)(F)C(F)(F)C(F)(F)C(F)(F)C(F)(F)C(F)(F)I,inactive,–
FC(F)(F)COC(OCC(F)(F)F)OCC(F)(F)F,inactive,–
CCN(CC)C(=S)SSC(=S)N(CC)CC,–,200 nM (active) and 55.2 nM (active)
OCCC(F)(F)C(F)(F)C(F)(F)C(F)(F)F,inactive,–

# — PubChem BioAssay (EPA / NIEHS)
